Measurements as given in PubChem BioAssay AID1421 (Emory University Molecular Libraries Screening Center, 2008).
Among all 1,300 compounds or so, about 140 (11%) were called active. The rule behind the calls is not given here. These entries were drawn from the full list. Measured potencies and affinities stand elsewhere.

Target: Prostaglandin E2 receptor EP2 subtype (Homo sapiens) (UniProt P43116)
Assay: EP2 receptor modulators, dose response, cell-based, human EP2, PGE2 EC50 shift (AID 1421)
Conditions: EP2-expressing cells, PGE2 EC50 shift by compound; at 20 µM

Chain of Prostaglandin E2 receptor EP2 subtype (Homo sapiens) (P43116 whole entry, looked up): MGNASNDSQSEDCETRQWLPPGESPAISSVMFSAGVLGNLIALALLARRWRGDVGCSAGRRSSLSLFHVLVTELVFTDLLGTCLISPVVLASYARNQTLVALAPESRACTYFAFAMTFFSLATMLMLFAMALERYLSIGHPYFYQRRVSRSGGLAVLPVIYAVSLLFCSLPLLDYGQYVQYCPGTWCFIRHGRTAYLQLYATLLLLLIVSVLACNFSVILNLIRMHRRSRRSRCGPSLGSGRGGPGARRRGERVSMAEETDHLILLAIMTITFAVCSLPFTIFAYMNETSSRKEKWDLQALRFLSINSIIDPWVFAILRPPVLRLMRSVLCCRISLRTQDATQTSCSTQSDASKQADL

PGE2 EC50 with compound, inactive:
CCc1ccccc1NC(=O)/C(=C/c1ccco1)c1ccccc1 0.16 nM, Cc1ccccc1NC(=O)/C(=C/c1ccccc1)c1ccccc1 0.24 nM, O=C(O)COc1cccc(NC(=O)c2ccccc2)c1 1.05 nM, Nc1c(C(=O)NCc2ccco2)c2nc3ccccc3nc2n1CCc1ccccc1 1.38 nM, Nc1c(C(=O)NCc2ccccc2)c2nc3ccccc3nc2n1CCCN1CCOCC1 0.76 nM, CCCCNCC(=O)Nc1sc(C)c(C)c1C(=O)OCC 0.33 nM, CCOC(=O)c1c(NC(=O)c2ccoc2C)sc(C(=O)N(C)C)c1C 0.6 nM, CCOC(=O)c1c(NC(=O)CN2CCCCC2)sc2c1CCN(C(=O)OCC)C2 0.83 nM, CCOC(=O)c1c(NC(=O)c2cccnc2)sc(C)c1C 0.31 nM, Cc1ccccc1-n1c(=O)[nH]c(=O)c2c(N)c(C(=O)c3ccc(Cl)cc3)sc21 0.74 nM, S=c1[nH]nc(-c2ccco2)n1/N=C/c1ccc(Cl)cc1Cl 2.86 nM, CCOP(=O)(c1ccccc1)c1nc(-c2ccccc2C)oc1N1CCCCC1 (stereo not given) 0.42 nM, CSc1nc(Sc2ccccc2)c2ccccc2n1 0.21 nM, C=CCSc1nc2ccccc2c(=O)n1Cc1ccccc1 0.31 nM, C=CCSc1nc2ccccc2n1S(=O)(=O)c1ccc(C)cc1 0.5 nM, CCCC1=C(C(=O)OCC)C(c2cccs2)C(C#N)=C(N)O1 (stereo not given) 0.32 nM, COc1ccc(-n2c(COc3cccc4ccccc34)nnc2SCC(=O)NCc2ccco2)cc1 0.72 nM, CCCCCCn1c(COc2ccccc2F)nnc1SCC(=O)N1c2ccccc2NC(=O)C1(C)C 0.69 nM, CCOC(=O)c1sc2nc(C)nc(N3CCN(c4ncccn4)CC3)c2c1C 0.7 nM, Cc1ccc(C(Sc2ccccc2)C(Cn2cncn2)C(=O)c2ccccc2)cc1 (stereo not given) 0.38 nM, Cc1ccc(-c2cc3ccccc3nc2N2CCOCC2)cc1 0.38 nM, Cc1ccc(-c2nc(P(=O)(c3ccccc3)c3ccccc3)c(N3CCOCC3)o2)cc1 0.39 nM, CC(C)c1ccc(/C=N/Nc2cc(N3CCOCC3)nc(N3CCOCC3)n2)cc1 0.21 nM, Clc1ccc(-c2ccc(/C=N/Nc3cc(N4CCOCC4)nc(N4CCOCC4)n3)o2)cc1 0.09 nM, Cc1cccc(Oc2sc(C(=O)c3ccccc3)c(N)c2C#N)c1 0.48 nM, C[C@H](C(=O)c1ccccc1)[C@@H](c1ccccc1)N1CCOCC1 0.33 nM, Cc1ccc2[nH]c3c(=S)nc[nH]c3c2c1 10.1 nM, CN(C)c1nc(-c2ccccc2)c2cnn(Cc3ccccc3)c2n1 0.17 nM, Cc1cccc(CSc2ncnc3ccccc23)c1 0.37 nM, CC1(c2ccccc2)CC(C)(C)N(C(=O)C2CCCO2)c2ccccc21 (stereo not given) 0.39 nM, CCc1ccc2[nH]c(=O)c(CN(Cc3nnnn3C3CCCC3)C3CCCCC3)cc2c1 0.64 nM, O=C(Nc1ccccc1Oc1ccccc1)c1ccc(Br)o1 0.3 nM, O=C(Nc1ccccc1-c1nc2ccccc2s1)c1ccc(Br)o1 0.41 nM, CCOC(=O)c1cnc2ccc(OCC)cc2c1N(C)Cc1ccccc1 0.07 nM, CCCCOc1ccccc1Cn1c(=O)oc2ccccc21 0.29 nM, CCCOc1ccccc1Cn1c(=O)oc2ccc(C)cc21 0.27 nM, CC(C)NC(=S)N/N=C1\CCCCC1C1CCCCC1 (stereo not given) 0.74 nM, CCN(c1cccc(C)c1)S(=O)(=O)c1ccc2c3c(cccc13)C(=O)N2 0.94 nM, C#CCn1c(S(=O)(=O)Cc2ccc(F)cc2)nc(-c2ccccc2)c1-c1ccccc1 0.37 nM, O=C1COc2ccccc2N1Cc1ccccc1Cl 0.31 nM, CC1(C)OC(c2ccccc2)=C/C(=C/C=Nc2ccccc2)O1 0.33 nM, CCSC1=N/C(=C\c2ccccc2)C(=O)N1c1ccc(OC)cc1 0.92 nM, CCOc1ccc2cc(C#N)c(SCC(=O)NC(C)CC)nc2c1 (stereo not given) 0.8 nM, CC(=O)c1cc(C#N)c(SCc2ccccc2)nc1C 0.51 nM, O=C(O)c1oc(C(=O)O)c(C(=O)O)c1C(=O)O 0.58 nM, C1=C(c2ccccc2)Nc2ccccc2N=C1c1ccccc1 0.4 nM, CSc1nnc(-c2ccc(F)cc2)o1 1.06 nM, CCOC(=O)CSc1nc(-c2ccccc2)nc2ccccc12 0.26 nM, COC(=O)CSc1nc(-c2ccccc2)nc2ccccc12 0.22 nM, C=CCn1c(=O)c2c3c(sc2n2c(Nc4ccc(OC)cc4)nnc12)CCCC3 0.74 nM, CCC(Sc1nc(-c2ccccc2)c(C#N)c(=O)[nH]1)C(=O)Nc1cc(C)on1 (stereo not given) 3.58 nM, Cc1cc2cc(CN(Cc3nnnn3C3CCCCC3)CC3CCCO3)c(=O)[nH]c2cc1C (stereo not given) 0.34 nM, Cc1ccccc1C(=O)Nc1ccccc1Sc1ccccc1 0.45 nM, O=C(Cc1ccc(F)cc1)Nc1ccccc1Sc1ccccc1 0.23 nM, COCCCN(C(=O)c1ccco1)c1nc(-c2cc(OC)ccc2OC)cs1 0.27 nM, CCCCc1nc2sc3c(SCC(=O)NCc4ccco4)ncnc3c2c2c1CCC2 0.59 nM, CCN(CC)C(=O)CN(c1cc2c(cc1OC)oc1ccccc12)S(=O)(=O)c1ccc(C)cc1 0.39 nM, Cc1cc2ccccc2nc1SCC(=O)NC1CCCCC1 1.22 nM, COc1ccc(-c2nc3c(c(=O)[nH]c(=O)n3Cc3ccccc3)n2Cc2ccccc2)cc1 0.28 nM, COc1ccc(-c2nc3ccccc3n2Cc2ccccc2)cc1 0.33 nM
